The full data set covers some 7,900 targets. This sample favours those with a hit. About 0.6% of all pairs of compound and target were hits.

Sequence of YES1 (P07947 whole entry, looked up): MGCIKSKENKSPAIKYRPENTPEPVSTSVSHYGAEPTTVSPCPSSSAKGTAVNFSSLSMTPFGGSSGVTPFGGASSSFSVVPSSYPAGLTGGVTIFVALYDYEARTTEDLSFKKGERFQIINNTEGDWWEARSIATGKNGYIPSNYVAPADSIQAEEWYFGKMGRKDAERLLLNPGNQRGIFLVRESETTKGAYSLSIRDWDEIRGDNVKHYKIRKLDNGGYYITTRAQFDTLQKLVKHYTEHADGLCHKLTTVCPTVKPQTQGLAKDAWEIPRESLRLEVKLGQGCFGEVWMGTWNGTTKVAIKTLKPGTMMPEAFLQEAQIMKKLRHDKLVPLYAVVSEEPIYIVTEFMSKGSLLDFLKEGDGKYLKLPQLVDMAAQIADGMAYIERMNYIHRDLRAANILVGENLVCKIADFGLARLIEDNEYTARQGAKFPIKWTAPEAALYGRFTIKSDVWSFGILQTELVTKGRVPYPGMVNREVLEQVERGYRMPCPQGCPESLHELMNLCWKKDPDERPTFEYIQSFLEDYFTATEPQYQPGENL

The assay addresses YES1 (UniProt P07947). Kind of assay: log2 fold change, soluble protein after heating vs DMSO (PISA); higher = thermal stabilisation; K562 cells, 10 uM, 30 min; active = over 0.2 and 3.5 SD of the protein, either way, in both replicates (recomputed). The procedure, abridged: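 K562 cells (2×10^6 cells/mL) were treated with 10 μM compound for 30 min, and aliquots were heated for 3 min over 48°C-58°C. Pooled aliquots were extracted in PBS with 0.5% NP-40 at 4°C, and the supernatant after 21,000xg for 90 min was measured by TMTpro 16plex LC-MS/MS with channel sums equalised. Reported thermal stability, relative to control samples and from duplicates, is a log2 fold change.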
Regarding `NCC(=O)Nc1ccc(-n2nc(C(F)(F)F)cc2-c2ccc3c(ccc4ccccc43)c2)cc1`, the log2 fold change was 0.001 (inactive).

For `COc1ccc(Cn2ccc3ccc(C(=O)NO)cc32)cc1`, the log2 fold change is 0.072 (inactive).

With `COc1cc(C(=O)O)ccc1NC(=O)[C@@H]1N[C@@H](CC(C)(C)C)[C@](C#N)(c2ccc(Cl)cc2F)[C@H]1c1cccc(Cl)c1F` [idasanutlin], the log2 fold change is 0.041 (inactive).

For `C/C(=N\NC(=O)c1cccc(S(=O)(=O)N2CCOCC2)c1)c1cc(Cl)ccc1O`, the log2 fold change is 0.072 (inactive).

`Cc1ccc2c(=O)c3ccccc3n(CCCN)c2c1C`: the log2 fold change is 0.043 (inactive).

On to `CCCCN(Cc1ccc(C(=O)NO)cc1)C(=O)Nc1ccccc1` [Nexturastat A], for which the log2 fold change was 0.142 (inactive).

For `COC(=O)[C@H](CCSC)NC(=O)c1ccc(NC[C@@H](N)CS)cc1-c1ccccc1`, the log2 fold change is -0.006 (inactive).

Turning to `O=C(CCCCCCNC(=O)c1cnc(N(c2ccccc2)c2ccccc2Cl)nc1)NO` [citarinostat], the log2 fold change is 0.008 (inactive).

With `Cc1ccc(-n2nc(C(C)(C)C)cc2NC(=O)Nc2ccc(OCCN3CCOCC3)c3ccccc23)cc1` [doramapimod], the log2 fold change is 0.006 (inactive).

With `CC(C)(O)CC(=O)NCCn1ccc2ncnc(Nc3ccc(Oc4cccc(C(F)(F)F)c4)c(Cl)c3)c21`, the log2 fold change is -0.054 (inactive).

Take `CC(C)(C)Cn1c(N)nc2ccc(-c3[nH]c(C(C)(C)C)nc3-c3ccc(F)cc3)nc21` [ralimetinib]: the log2 fold change is -0.09 (inactive).

Take `CC(C)c1cnn2c(NCc3ccccc3)cc(NCCCCCCN)nc12`: the log2 fold change was 0 (inactive).

In the case of `NC(=O)c1cnc(N[C@@H]2CCCC[C@@H]2N)nc1Nc1cccc(-n2nccn2)c1`, the log2 fold change is -0.114 (inactive).

Consider `CC(C)N(C[C@H]1O[C@@H](n2cnc3c(N)ncnc32)[C@H](O)[C@@H]1O)[C@H]1C[C@@H](CCc2nc3cc(C(C)(C)C)ccc3[nH]2)C1` [pinometostat], for which the log2 fold change is 0.035 (inactive).

In the case of `C[C@@H](Oc1cc(-c2cnn(C3CCNCC3)c2)cnc1N)c1c(Cl)ccc(F)c1Cl` [crizotinib], the log2 fold change was -0.576 (active).

As to `O=C1NC(=NCc2cccs2)S/C1=C\c1ccc2ncccc2c1`, the log2 fold change is 0.094 (inactive).

Regarding `Cc1cn(-c2cc(NC(=O)c3ccc(C)c(Nc4nccc(-c5cccnc5)n4)c3)cc(C(F)(F)F)c2)cn1` [nilotinib], the log2 fold change is -0.033 (inactive).

For the compound `Cc1cccc(-c2[nH]c(C(C)(C)C)nc2-c2ccc3nccnc3c2)n1`, the log2 fold change is 0.008 (inactive).

For `CN1CCc2c(c3ccccc3n2Cc2ccc(C(=O)NO)cc2)C1` [Tubastatin A], the log2 fold change was 0.094 (inactive).

As for `CC[C@@H]1C(=O)N(C)c2cnc(Nc3ccc(C(=O)NC4CCN(C)CC4)cc3OC)nc2N1C1CCCC1`, the log2 fold change is 0.129 (inactive).

As to `CNC(=O)c1ccc(Nc2ncc(C(F)(F)F)c(NCc3nccnc3N(C)S(C)(=O)=O)n2)cc1` [defactinib], the log2 fold change is -0.199 (inactive).

With `CN1CCC(CNc2ccc3ncc(-c4cccc(OC(F)(F)F)c4)n3n2)CC1`, the log2 fold change was -0.326 (inactive).

Take `NC1(Cc2ccc(Cl)cc2)CCN(c2ncnc3[nH]ccc23)CC1`: the log2 fold change was -0.059 (inactive).

Regarding `Cn1cncc1[C@@](N)(c1ccc(Cl)cc1)c1ccc2c(c1)c(-c1cccc(Cl)c1)cc(=O)n2C` [tipifarnib], the log2 fold change was -0.001 (inactive).

Turning to `Cc1cc(Nc2cc(N3CCN(C)CC3)nc(Sc3ccc(NC(=O)C4CC4)cc3)n2)n[nH]1` [tozasertib], the log2 fold change is -0.45 (inactive).

Turning to `O=C(Nc1cccc(Nc2ncc(Br)c(NCCc3cnc[nH]3)n2)c1)N1CCCC1`, the log2 fold change was -0.139 (inactive).

As to `c1cc(OCCN2CCCCC2)cc(-c2n[nH]c3ccc(-c4nnc[nH]4)cc23)c1`, the log2 fold change is -0.235 (inactive).

Take `O=C1c2ccccc2-c2n[nH]c3cccc1c23`: the log2 fold change is -0.153 (inactive).

`CC(=O)c1cnc2ccc(-c3cc(Cl)c(O)c(Cl)c3)nc2c1N[C@H]1CC[C@H](CN(C)C)CC1`: the log2 fold change was -0.819 (active).

For `O=C(Nc1nc2ccccc2n1CCN1CCOCC1)c1cccc([N+](=O)[O-])c1` [IRAK-1-4 Inhibitor I], the log2 fold change was -0.152 (inactive).
